Here are results for 22 sequences from the supplement of paper PMC6555819.

For the assay, the system named is RARa homodimer (NR concentration 270 nM). Description: PBM binding z-score (relative to random genomic background probes); higher = stronger binding; sequences stand for … in GC…GCGATTGACAGCGTAGAATGAAGG
In a few lines: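 For binding z-scores, the reference was random background probes on custom Agilent 4×180K protein-binding microarrays. These arrays were incubated 1 h with ligand-free nuclear receptor dimers in PBS pH 7.4, 2% milk, 0.02% Triton X-100, 1 mM DTT, 0.2 mg/mL BSA and 0.4 mg/ml salmon testes DNA. Fluorescence was scanned after antibody detection of each partner (one per run) and regression-normalized.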
Sequence TCTTGTAGATCAAGCAGGTTAGGAAAGCCTGAGT showed a PBM binding z-score of -0.0735. With ATCTCTAGGTAGAGTTCAGTGAAAGATCGATAGA, the PBM binding z-score came out at 0.329. Turning to GCTTGTAGAGCAAGGTTAAGAAAGACTAAGCTAA, the PBM binding z-score is -0.213. The figure for CAAACTAGGTCAAATGTCAAAGTCGAGCCAACCA is 1.02; for TCATATAGGTATAGGTGAAAGTCGAACGATATGA it is 0.0245.

CAAACTAGGTCAAGAGATCAAAGTCCGCTTCCCG gave a PBM binding z-score of 0.821. Next, CCTGCTAGGTCAATCGTCAGCTAAAGCAGCTCGC: -0.666. Sequence CGTCAAAGTTCAAGGTAACGTGACAGAAAGCAGC returned a PBM binding z-score of 1.05. In turn, ATCGAAACGTCGAGGTGAGTATAGAGAAAGGGAA displayed a PBM binding z-score of -0.11. Next, AGCGAAAGGTCGTGAGGTGAGTATACAGAAAGGC: 0.217. Next, CGAACTAGGGCATTGACAGGACAGTGAATAGTAA: 0.262; CGGACTGGGGCAAGGTTACCATAACGCACAGCCA: -0.565; AGCATGAGGTTACCAAAGATCAGGGAAACGCTTG: -0.672.

Take CTAGCAAGGTGAACAAGGTCGTTGATTACTATTC: the PBM binding z-score was -0.493. On to CTACTAAGGTGAACAAGGTCGTTGATTACTATTC, for which the PBM binding z-score was 0.606. The figure for CGTCCAAGGTCAAAGTTCAGTGAAGAGATGACGG is 1.47. The figure for TCTTGTAGATCAATAGAGGGTAAGAAAGTGCGCT is 0.388. In turn, ATCGAAAGGTCGTGAGGTGCGTATACAGAAAGGC showed a PBM binding z-score of 0.318. Sequence CCTATTAGTTGAGCATAAGGGCAACCGAAGCTCG showed a PBM binding z-score of 1.39.

TCTTGTAGATCAACAGGAGGTTAAAAAAGATCGA returned a PBM binding z-score of 0.296.

Consider TGAATGAGGTTAAAGTTCAGGGAACGTGGCGTCG, for which the PBM binding z-score was 0.262. The figure for ATCTCTAGGTAAGACTCAATTCAGTGAAGAACGC is 1.25.
